Results filed as inconclusive are left out. A call without a number means that no potency is given here. Calls of active or inactive are those of the source. Calls follow the shape of the dose curve; as a rule, active = well fitted cell-killing curve with a large enough effect; inconclusive = small, poorly fitted or top-dose-only effect, or effect the other way; inactive = flat fitted curve, though single readings scatter.
Assay: MultiTox-Fluor Cytotoxicity Assay - LYMP1-002 - Live Cells (AID 955)
Details: LYMP1-002 lymphoblastoid live-cell protease fluorescence viability; series mostly up to 46.1 µM
From the text: NIH Chemical Genomics Center [NCGC]
NIH Molecular Libraries Screening Centers Network [MLSCN]
National Institutes of Environmental Health Sciences [NIEHS]
National Toxicology Program [NTP]
We have developed a 1536-well cell-based assay for quantitative high throughput screening (qHTS) against a number of cell lines to determine in vitro cytotoxicity of small molecules. This particular assay uses a human lymphoblastoid cell line (LYMP1-002) purchased from Coriell Institute.
NCGC Assay Protocol Summary:
The MultiTox-Fluor Cytotoxicity Assay (Promega) is a homogeneous method to simultaneously measure the relative number of live and dead cells in culture by detecting changes in cell membrane integrity. There are two fluorogenic peptide substrates in the assay reagent. Viable cells are determined when the cell-permeant substrate (GF-AFC) enters the cell and is cleaved by protease from live cells resulting in liberated fluorophore. This live-cell protease activity restricted to viable cells is proportional to cell number. The dead cells are determined by using fluorogenic cell-impermeant peptide substrate (bis-AAF-R110) which cleaved by dead cell proteases leaking from damaged cell membrane.
Using the MultiTox-Fluor Cytotoxicity Assay, the relative number of live cells was measured in the lymphoblastoid cell line with complete culture medium following compound treatment for 16 hours. The assay was performed in opaque black Kalypsys 1536-well plates. In the screen, tetraoctylammonium bromide was used as positive control. Library compounds were measured for their ability to cause acute toxicity in the cell line, as reflected by a decrease in live cell protease activity, in a concentration-dependent manner. […] AC50 values were determined from concentration-response data modeled with the standard Hill equation.
qHTS protocol for MultiTox-Fluor Cytotoxicity assay
[Step] [Parameter] [Value] [Description]
1. Reagent; 5 uL; 2500 lymphoblastoid cells/well
2. Time; 5 hr; 37 C incubation
4. Controls; 23 nL; Tetraoctylammonium bromide 6.4pM to 92 uM
5. Time; 16 hr; 37 C incubation
6. Reagent; 5 uL; MuliTox-Fluor Assay reagent
7. Time; 60 min; Room Temperature
8. Detection; live-cell fluorescence (Ex/Em=405/510); EnVision plate reader
Keywords: cell viability, cytotoxicity, lymphoblastoid cell line, fluorescence, NTPHTS, NTPHTS_NCGC, NIEHS, EPA, DSSTox, MLSMR, MLSCN, NIH Roadmap, qHTS, NCGC
Potency is read from the fitted curve at half-maximal effect.

Compound | Potency
CC(C)(c1ccc(O)cc1)c1ccc(O)cc1 | inactive
Nc1c2ccccc2nc2ccccc12 | inactive
CCCC(=O)c1cc(O)c(O)cc1O | inactive
CC(=O)OC/C=C(C)/C=C/C=C(C)/C=C/C1=C(C)CCCC1(C)C | inactive
O=C(Oc1ccccc1)c1ccccc1O | inactive
CCCCC(CC)COC(=O)c1ccccc1C(=O)O (stereo unspecified) | inactive
COc1cc(C=O)ccc1O | inactive
CC(C)(C)c1ccc(O)c(O)c1 | inactive
O=C(c1ccccc1)c1ccccc1 | inactive
OCc1c[nH]c2ccccc12 | inactive
C1=CC2C3C=CC(C3)C2C1 (stereo unspecified) | inactive
Nc1cccc2c(N)cccc12 | inactive
CCCCCCCCCCCCCCCC[n+]1ccccc1 | 12.6 µM (active)
Cc1ccc(O)cc1 | inactive
c1ccc2occc2c1 | inactive
Brc1ccccc1-c1ccccc1 | inactive
Nc1ccc(O)cc1 | 25.1 µM (active)
Oc1ccccc1 | inactive
CC(C)C(C)(C)C(C)(C)C(C)(C)S | inactive
O=C(NO)c1ccccc1 | inactive
Cc1cc(C(C)(C)C)c(O)c(C(C)(C)C)c1 | inactive

From PubChem BioAssay (NCATS)
